The values that follow come from PubChem BioAssay (NCI).

Values joined by “and” are separate entries in the source; they are usually repeats but may differ in a detail not shown here. Equal entries are not always repeated. This is part of a sample that, as a whole, favours compounds with a hit. Of some 83,000 tested, about 20% had one in any assay.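 In brief: 96-well plates, 48 h treatment, single concentration, percent growth endpoint.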 Active and inactive are the calls of the source. The calls were made as follows: active = growth percent below 10; inactive = the rest.

What all share (test): NCI-60 one-dose screen, 48 h (100 = growth as untreated, 0 = no growth, -100 = all killed)
Details in all cases: 10 µM unless noted

Test [1] concerns NCI-H23 lung.
The subject of test [2] is NCI-H226 lung.
Test [3] concerns NCI-H322M lung.
Test [4] relates to HOP-62 NSCLC.
Test [5] concerns NCI-H460 lung.
Test [6] concerns NCI-H522 lung.
In test [7] the test system is A549/ATCC NSCLC.
The subject of test [8] is 786-0 renal.
The test system of test [9] is COLO 205 colon.
Test [10] deals with DU-145 prostate.
For test [11], the system named is K-562 leukemia.
Test [12] relates to MALME-3M melanoma.
Test [13] deals with MDA-MB-231 breast.
Test [14] relates to RXF 393 renal.
Test [15] concerns SF-268 CNS.
Test [16] concerns SF-295 CNS.
Test [17] concerns SF-539 CNS.
Test [18] concerns UACC-257 melanoma.
Test [19] relates to M14 melanoma.
In test [20] the test system is HOP-92 NSCLC.

Take `NC(=S)N/N=C(\c1ccc(Br)cc1)C1CC1`: the growth in test [1] was 94.2% (inactive) and 87.9% (inactive); in test [2], 96.7% (inactive) and 87.6% (inactive); in [3], 101% (inactive) and 83.7% (inactive); in test [4], 96.4% (inactive) and 87% (inactive); in [5], 104% (inactive) and 102% (inactive); in [6], 98.9% (inactive). Besides, the growth was 103% (inactive) in [7]; 113% (inactive) and 106% (inactive) in test [8]; 98.4% (inactive) and 94.5% (inactive) in [9]; 96.8% (inactive) and 107% (inactive) in test [10]; 38% (inactive) and 43.1% (inactive) in [11]; 84.3% (inactive) in [12]. Also, the growth was 67.2% (inactive) in test [13]; 122% (inactive) and 98.1% (inactive) in test [14]; 97.2% (inactive) and 103% (inactive) in test [15]; 93.5% (inactive) and 81.8% (inactive) in [16]; 99% (inactive) and 100% (inactive) in [17]; 63.1% (inactive) in test [18]. In test [19], the growth was 88% (inactive) and 84.1% (inactive).

On to `CCOc1ccc2nc3cc(N)ccc3c(N)c2c1`, for which the growth in test [1] is 46.3% (inactive) and 40.5% (inactive); in test [2], 20.2% (inactive) and 44.6% (inactive); in test [3] it was 36.7% (inactive) and 28.8% (inactive); in test [4], 23% (inactive) and 26.8% (inactive); in test [5] it was 29.3% (inactive) and 61.9% (inactive); in test [20] it was 58.3% (inactive). In addition, the growth was 0.893% (active) and 10.4% (inactive) in test [6]; 24.2% (inactive) and 13.8% (inactive) in [8]; 71.1% (inactive) and 75.9% (inactive) in [9]; 64.2% (inactive) and 67.6% (inactive) in [10]; 113% (inactive) and 57.9% (inactive) in test [11]; -18.6% (active) and -14.8% (active) in test [12]. The growth in test [13] was 86.5% (inactive); in test [14], 55.5% (inactive) and 43.2% (inactive); in test [15] it was -39.5% (active) and -36.7% (active); in test [16] it was 30.4% (inactive) and 16.5% (inactive); in test [17], 34.9% (inactive) and 31.7% (inactive); in test [18], 62.3% (inactive) and 67.3% (inactive). Also, the growth in [19] was 90.3% (inactive) and 75.8% (inactive).

`CC(C)(O)Cn1cc(-c2ccc3nc(OC4CC4)ccc3c2)c2c(N)ncnc21`: the growth in test [1] was 70.1% (inactive) and 42% (inactive); in test [2], 56.5% (inactive) and 26.5% (inactive); in test [3], 96.7% (inactive) and 73.5% (inactive); in [4] it was 73.8% (inactive) and 39.8% (inactive); in test [5], 88.5% (inactive) and 27.6% (inactive); in test [20] it was 48% (inactive) and 32.8% (inactive). The growth in test [6] was 67.1% (inactive) and 36.8% (inactive); in test [8], 89.1% (inactive) and 60.2% (inactive); in test [9], 91.3% (inactive) and 58.7% (inactive); in test [10], 102% (inactive) and 75.6% (inactive); in test [11], 88% (inactive) and 35.8% (inactive); in [12], 70.2% (inactive) and 44.2% (inactive). Further, the growth in [13] is 69.2% (inactive) and 46.4% (inactive); in [14], 73.3% (inactive) and 50.5% (inactive); in test [15] it was 91.2% (inactive) and 57.1% (inactive); in test [16], 79.2% (inactive) and 56.7% (inactive); in [17] it was 81.6% (inactive) and 58.6% (inactive); in [18], 70.8% (inactive). For the same molecule, the growth in test [19] was 80.6% (inactive) and 62.3% (inactive).

With `O=C(/C=C\c1ccnc2ccccc12)c1ccc([N+](=O)[O-])cc1`, the growth in [1] is 91.4% (inactive) and 63% (inactive); in test [2], 85.3% (inactive) and 68.5% (inactive); in [3] it was 112% (inactive) and 115% (inactive); in test [4], 104% (inactive) and 77.9% (inactive); in [5], 99.7% (inactive) and 79.8% (inactive); in test [20] it was 78% (inactive) and 58% (inactive). The growth is 36.7% (inactive) and 67.7% (inactive) in test [6]; 88.8% (inactive) and 81.4% (inactive) in test [8]; 118% (inactive) and 105% (inactive) in test [9]; 101% (inactive) and 96% (inactive) in test [10]; 55.1% (inactive) and 8.08% (active) in test [11]; 101% (inactive) and 85.5% (inactive) in [12]. The growth is 84.1% (inactive) and 93.2% (inactive) in test [13]; 107% (inactive) and 75.7% (inactive) in test [14]; 105% (inactive) and 91.6% (inactive) in [15]; 82.6% (inactive) in test [16]; 85.2% (inactive) in test [17]; 90% (inactive) and 65.8% (inactive) in [18]. Moreover, the growth in test [19] is 90.7% (inactive) and 79.5% (inactive).

For the molecule `COc1ccccc1NC(=O)OCC#CCOC(=O)Nc1ccccc1OC`, the growth in test [1] is 101% (inactive) and 95.5% (inactive); in test [2] it was 97.8% (inactive) and 90.5% (inactive); in test [3], 112% (inactive) and 98.4% (inactive); in test [4], 102% (inactive) and 91.8% (inactive); in [5], 110% (inactive) and 94.7% (inactive); in test [6], 80.2% (inactive) and 76.8% (inactive). The growth was 101% (inactive) and 87% (inactive) in [7]; 108% (inactive) and 88.2% (inactive) in [8]; 107% (inactive) and 120% (inactive) in [9]; 146% (inactive) and 96.5% (inactive) in [10]; 75% (inactive) and 57.3% (inactive) in [11]; 96.6% (inactive) in test [12]. Moreover, the growth in test [13] is 102% (inactive) and 105% (inactive); in test [14], 102% (inactive) and 90.3% (inactive); in [15], 116% (inactive) and 89.4% (inactive); in [16], 105% (inactive) and 94% (inactive); in test [17], 99.9% (inactive) and 91.6% (inactive); in test [18] it was 100% (inactive) and 91.1% (inactive). Moreover, the growth in test [19] is 106% (inactive) and 95.5% (inactive).
